According to PubChem BioAssay AID687001 (Broad Institute, 2013):
Measured potencies and affinities stand elsewhere. The source made the active and inactive calls.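 Rule for the calls: active = signal-lowering compounds whose fitted half-maximal concentration is at or below twice the top tested dose in every run; inconclusive = runs disagree, flat 30 to 70% inhibition, or poor curve fit; inactive = the rest.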

target: Protein S100-A4 (Homo sapiens) (UniProt P26447); assay: S100A4-myosin IIA binding inhibitor potency, dose response, biochemical, fluorescence polarization, cherry-picked hits (AID 687001); settings: FP, S100A4/TAMRA-myosin IIA peptide binding; series mostly up to 11 µM
Sequence (P26447 whole entry, looked up): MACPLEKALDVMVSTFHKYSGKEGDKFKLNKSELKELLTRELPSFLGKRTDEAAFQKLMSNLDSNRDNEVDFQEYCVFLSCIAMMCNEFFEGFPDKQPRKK

outcome, inactive:
O=C(C[C@H]1CC[C@@H]2[C@H](COC[C@H](O)CN2C(=O)Nc2ccc3c(c2)OCO3)O1)N1CCN(c2ccccc2)CC1, CC(C)[C@H](NC(=O)c1ccccc1F)C(=O)NCc1ccc(S(N)(=O)=O)cc1, C=CCNC(=O)/C(C#N)=C/c1c(N(Cc2ccccc2)Cc2ccccc2)nc2ccccn2c1=O, Cc1ccc(C2CC(=O)NC(SCCC(C)C)=C2C#N)cc1 (centres undefined), Cc1ccc2c(nc3s/c(=C\c4ccc(-c5ccccc5C(=O)O)o4)c(=O)n32)c1C, S=c1[nH]nc(-c2cc(-c3ccsc3)n[nH]2)n1-c1ccccc1, Cn1c(=O)[nH]c2c(nc(-c3ccc(Cl)cc3)n2C)c1=O, COCc1cc(=O)[nH]c(SCC(=O)N2CCOCC2)n1, Cc1cc(C(=O)CSc2nc(N)cc(=O)[nH]2)ccc1F, Cc1cc(C)n2nc(Sc3ncccc3[N+](=O)[O-])nc2n1, C[C@H]1CN([C@@H](C)CO)C(=O)c2cc(Br)cnc2O[C@H]1CN(C)C(=O)c1ccccc1F, CO[C@H]1CN(C)C(=O)c2ccc(NC(=O)C3CCCCC3)cc2OC[C@@H](C)N(Cc2nccs2)C[C@@H]1C, CN(C)CCCN(C(=O)c1ccc(S(=O)(=O)N2CCCCCC2)cc1)c1nc2cc3c(cc2s1)OCO3, COc1ccc(/C=C(\C#N)C(=O)c2cccn2C)cc1, CCCC(=O)Nc1ccc2c(c1)OC[C@H](C)N(CCC(F)(F)F)C[C@H](C)[C@@H](OC)CN(C)C2=O, C=CCn1c(C)nnc1SCC(=O)Nc1ccccc1C(=O)NC1CC1, C[C@H]1CCCCO[C@H](CN(C)Cc2ccc(C(F)(F)F)cc2)[C@@H](C)CN([C@@H](C)CO)C(=O)c2cc(NC(=O)Nc3ccc4c(c3)OCO4)ccc2O1, C[C@@H]1CCCCO[C@@H](CN(C)C(=O)Nc2cccc3ccccc23)[C@H](C)CN([C@@H](C)CO)C(=O)c2cc(NC(=O)C3CCCCC3)ccc2O1, O=C(O)CSc1c2c(nc3cc(C(=O)Nc4cccc(C(F)(F)F)c4)ccc13)CCCC2, COC(=O)c1ccc2c(=O)n(CCCCCC(=O)NC3CCCCC3)c(=O)[nH]c2c1, NS(=O)(=O)c1ccc(NCc2cnc3ccccc3c2)cc1, O=C(C1CCCC1)N1C[C@@H]2[C@H](c3ccccc31)[C@@H](CO)N2C(=O)c1ccccc1F, CC(OC(=O)C1=COCCO1)C(=O)Nc1ncc(Cl)cc1Cl (centres undefined), CCCNC(=O)N1[C@H](CO)[C@@H]2c3ccccc3N(C(=O)c3ccc(F)cc3)C[C@@H]21
